DT40 TDP1 no CPT: qHTS for Inhibitors of human tyrosyl-DNA phosphodiesterase 1 (TDP1): qHTS in cells in absence of CPT | DT40 Tdp1-/- hTDP1 cells, no CPT, ATP luminescence, 48 h | Potency, µM (titrated, usually from 46.2 µM), most hits filed as inhibitors | 420,000 tested, 15% active | AID 686978, 2013; note: nearly all actives have a fitted effect of over 55% in size
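Compound effects on proliferation are scored in DT40 Tdp1-/-;hTDP1 cells in the absence of CPT. ATP levels (CellTiter-Glo luminescence) are recorded after a ≥48 hr, 37 °C incubation.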
SW480 rerep: DNA re-replication induction in SW480 cells; Potency, µM (titrated, usually from 46.1 µM), most hits filed as activators; SW480 DNA re-replication, Hoechst DNA content imaging, 48 h; AID 624297; 340,000 tested, 1.8% active; note: nearly all actives have a fitted effect of over 55% in size
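First, 250 cells per well were seeded. Next, compound or vehicle (23 nL) was pinned in, plates sat 48 hr at 37 C. Finally Hoechst was added for 40 min before fluorescence scanning.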
IL-1B inflam inh: blocks inflammasome-driven IL-1 beta release; 360,000 tested, 4.7% active; activity change, % at 57.5 µM; THP-1 LPS/ATP IL-1B secretion, AlphaLISA, 16 h; stronger effect = lower value; in the data active = activity change below about -50%; inconclusive = mostly about -30% to -49%
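Secreted IL-1B measured by AlphaLISA bead assay after 16 h compound exposure of THP-1 cells; compounds (final up to 57.5 uM) added 1 h before LPS (250 ng/mL) and ATP (1.25 mM) stimulation; lower signal means less secretion.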
DT40 TDP1 CPT: growth inhibition of DT40 Tdp1-/-;hTDP1 cells with camptothecin (screen for TDP1 inhibitors); chicken DT40 Tdp1-/-;hTDP1 cells + 20 nM CPT, ATP luminescence, 48 h; Potency, µM (doses to about 46.2 µM), actives largely listed as inhibitors; 420,000 tested, 12% active; AID 686979; note: nearly all actives have a fitted effect of over 55% in size
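Chicken DT40 Tdp1-/- cells stably complemented with human TDP1 were seeded at 400 cells/well in medium containing 20 nM camptothecin, exposed to pin-transferred compounds, and grown at 37 °C for at least 48 hr. Viability was read as ATP luminescence.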
Chronic BCR inh: chronic active BCR signaling inhibition. ABC-DLBCL IkBa-CBG/CBR reporter, luminescence ratio, 4 h. Potency, µM (top dose mostly 46.1 µM), usual class: inhibitors. 340,000 tested, 0.05% active; active = well fitted inhibition curve with a large enough effect in the signal ratio, with a control signal flat, not every such curve was filed as active; inconclusive = small, poorly fitted or top-dose-only effect, or effect the other way, or a change in a side signal; the % refers to the signal ratio
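TMD8 human ABC-DLBCL cells with doxycycline-inducible IκBα–green luciferase fusion and unfused red luciferase, in 0.5% FBS medium; compounds up to 46 uM, 4 h at 37C. Green/red luminescence ratio, filter-overlap corrected, fitted to concentration-response curves.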
MCF10A rerep: DNA re-replication induction in MCF 10a cells. MCF 10A DNA re-replication, Hoechst nuclear intensity, 48 h. 350,000 tested, 2.9% active. Potency, µM (titrated, usually from 46.1 µM), hits mostly activators; note: nearly all actives have a fitted effect of over 50% in size
Numbers stand for hits; . = inactive; ? = inconclusive; / = not tested or not shown; [ ] = remark or other dose. Hits are enriched below; roughly 19% of the tested compounds scored in any of these assays. Unless noted, calls come from the whole dose curve; as a rule, active = well fitted curve in the direction sought with a large enough effect; inconclusive = small, poorly fitted or top-dose-only effect, or another doubt; inactive = no such curve, though single readings can be large; an effect the other way counts as inactive or inconclusive.

SMILES	DT40 TDP1 no CPT	SW480 rerep	IL-1B inflam inh	DT40 TDP1 CPT	Chronic BCR inh	MCF10A rerep
CCN1C(=O)N(CC)C(O)(c2ccccc2)C1(O)c1ccccc1 (configuration not stated)	.	.	.	.	.	.
CC(=O)Cc1nsc(NC(=O)c2ccc(-c3cc(C(F)(F)F)ccc3Cl)o2)n1	13µM	?	.	21µM	.	3.3µM
COc1ccc(Cl)cc1NS(=O)(=O)c1cccc2cccnc12	?	.	.	?	.	.
Cc1cc(C(=O)CSc2nnc(-c3ccc(F)cc3)o2)c(C)n1CC1COc2ccccc2O1 (configuration not stated)	?	.	.	?	.	16µM
Cc1ccc2nc(SCC(=O)Nc3ccc(C)c([N+](=O)[O-])c3)[nH]c2c1	.	.	.	?	?	.
Cc1cc(C)c2c(=O)cc(CSc3nnc(-c4ccccc4)n3C)[nH]c2c1	.	/	/	.	/	/
Cc1ccccc1Nc1nc(N)nc(CCl)n1	23.1µM	?	-93.6	20.6µM	?	?
CCCCn1c(N)c(N(CC(C)C)C(=O)C(C)SCc2nc3sc(C)c(C)c3c(=O)[nH]2)c(=O)[nH]c1=O (configuration not stated)	?	.	.	.	.	?
O=C(Cn1c(-c2cscn2)nc2ccccc21)Nc1ccccc1F	?	.	.	7.94µM	?	.
C/C(=N\NC(=S)Nc1cc(S(=O)(=O)N2CCOCC2)ccc1Cl)c1ccc(N2CCOCC2)cc1	2.6µM	.	.	2.9µM	.	.
CCCn1c(SCc2nc3sc(C)c(C)c3c(=O)[nH]2)nc2ccccc2c1=O	15µM	.	.	?	.	?
Cc1ccccc1NC(=O)CN1C(=O)C2C3CC(C(Br)C3Br)C2C1=O (configuration not stated)	16µM	.	.	?	.	.
O=C(COc1ccccc1Cl)N1CCN(c2ccc([N+](=O)[O-])c(N3CCOCC3)c2)CC1	16.4µM	.	.	?	.	?
C=CCc1ccccc1OCCSc1nc(-c2ccccc2F)nc2cc(=O)[nH]n12	20.6µM	/	/	16.4µM	/	/
CCNC(=O)c1ccc2c(c1)C1C3CCC(C3)C1C(c1ccccc1)N2 (configuration not stated)	?	.	.	?	.	?
Cc1cccc(C)c1Nc1nnc(SCC(=O)Nc2cc(S(=O)(=O)N3CCCCC3)ccc2Cl)s1	20.6µM	.	.	?	.	.
O=C(Cc1csc(Nc2nc(=S)[nH]c3ccccc23)n1)N1CCN(c2cccc(Cl)c2)CC1	15µM	.	.	15µM	?	?
O=C(CN1CCOCC1)N1c2ccccc2Sc2ccccc21	.	?	.	.	.	.
c1ccc(Cn2nnnc2C(c2cccs2)N2CCc3ccccc3C2)cc1 (configuration not stated)	29.1µM	?	.	?	?	?
O=C(CO)c1c[nH]c2ccccc12	.	/	/	.	/	/
Cc1ccc(S(=O)(=O)N2CCC(C(=O)OCC(=O)NCc3cccc(Cl)c3)CC2)cc1C	.	.	.	.	.	.
Cn1cc([N+](=O)[O-])c(C(=O)Nc2cc(Oc3cccnc3)cc([N+](=O)[O-])c2)n1	?	10µM	-96	.	?	9.2µM
COc1cccc(OC2(C)CCN(Cc3cccn3-c3nccs3)C2)c1 (configuration not stated)	21µM	/	.	23µM	/	/
Cc1nn(C)cc1CN(C)C(=O)C1CCC(=O)N(CCc2cccc(F)c2)C1 (configuration not stated)	.	/	.	.	/	/
CCC1CN(Cc2ccc(COC)o2)Cc2cc(OC)ccc2O1 (configuration not stated)	.	/	/	.[9.04 µM]	/	/
SMILES	DT40 TDP1 no CPT	SW480 rerep	IL-1B inflam inh	DT40 TDP1 CPT	Chronic BCR inh	MCF10A rerep
COc1cc2c(cc1OC)C(c1cc(OC)c(O)c(OC)c1)CC(=O)N2 (configuration not stated)	.	/	/	.	/	/
COCC(=O)N(Cc1ccccc1)c1ccccn1	.	.	.	.	?	.
COc1ccc(/C=C/C(=O)NCc2c(C)nn(C)c2C)cc1COc1ccc(Br)cc1	.	?	.	?	.	3.7µM
CCOC(=O)c1ccc(N2CCN(c3ccccc3F)CC2)c(NC(=O)Nc2cccc(OC)c2)c1	5.8µM	.	.	13µM	.	.
CN(C)CC/C=C1\c2cc(Cl)ccc2Sc2cc(F)c(F)cc21	23µM	.	.	?	/	?
Cc1ccc2sc(C)[n+](CCO)c2c1	?	.	-71	?	.	.
CCC(C)N1CC(O)=C(c2nc3ccccc3[nH]2)C1=N (configuration not stated)	?	.	?	23µM	?	.
CNC(=S)SCCOc1ccccc1	.	.	.	.	.	.
COC(=O)c1ccc(N2CCOCC2)c(NC(=O)Nc2cccc(OC)c2)c1	.	.	.	.	?	.
Cc1ccc(C(=O)NCCSC(C)(C)C)cc1[N+](=O)[O-]	?	.	.	?	.	.
Cc1ccc(S(=O)(=O)Nc2ccc(NC(=O)Nc3cccc(C(F)(F)F)c3)cc2)cc1	?	?	-97.1	18.4µM	?	?
O=C(O)c1ccc(/C=N/N2CCN(C3c4ccccc4-c4ccccc43)CC2)cc1	.	.	.	.	.	.
O=C(NCc1cccnc1)C1Cc2c(-c3ccc(Cl)cc3)ccnc2O1 (configuration not stated)	8.2µM	/	.	5.8µM	/	/
CCCNC(=O)C(CC)NC(=O)c1cccc([N+](=O)[O-])c1 (configuration not stated)	.	.	.	.	.	.
CCCS(=O)(=O)NC(=O)C1(C)CCCN(C(=O)c2cc(C)n(C(C)(C)C)n2)C1 (configuration not stated)	.	/	.	.	/	/
CC(C)NC(=O)N(C)C[C@H]1Oc2ccc(NC(=O)Cc3ccccc3)cc2C(=O)N([C@H](C)CO)C[C@@H]1C	.	.[9.22 µM]	.	.	.	.
CCN1CCCC1CNC(=O)c1cnn(-c2nccc(-c3ccccc3OC)n2)c1-c1ccco1 (configuration not stated)	7.31µM	/	/	?	/	/
O=C(O)/C=C\C(=O)Nc1ccccc1C#Cc1ccc(Br)cc1	?	?	-98	?	?	18µM
CN(C)Cc1nc2ccccc2c(=O)n1Cc1nc(C(C)(C)C)cs1	?	.	.	?	.	?
COc1ccc(-n2c(=O)c3sc4ccccc4c3n(CC(=O)Nc3ccccc3F)c2=O)cc1	.	/	/	.	/	/
COc1ccc(C(=O)CSc2cc(C)nc3nc(C)nn23)cc1OC	.	.	-96.9	.	?	.

Screening results: PubChem BioAssay, National Center for Advancing Translational Sciences (NCATS)
